Source: PubChem (National Center for Advancing Translational Sciences (NCATS))
S2 tox = reduces viability in counter-screen for ATXN expression inhibitors; S2 cells (HEK-293 line with an ATXN2-luciferase reporter) viability, CellTiter-Fluor protease fluorescence, 24 h; Potency, µM (series often up to 56.7 µM), actives largely listed as cytotoxic; hit rate 0.49% among 400,000; AID 651635; further: nearly all actives have a fitted effect of over 40% in size
ATXN2 expr inh = reduces ATXN2 reporter expression in HEK-293 cells; AID 1745845; hit rate 0.72% among 360,000; HEK-293 ATXN2-luciferase reporter, luminescence, 24 h; Potency, µM (doses to about 57 µM), for inactives: at the top dose activity change, negative = inhibition, actives largely listed as inhibitors; further: on the % scale 0 is the no-effect control and ±100 the full control effect; nearly all actives have a fitted effect of over 55% in size
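ATXN2-luciferase reporter cells (luciferase flanked by upstream and downstream ATXN2 gene portions) were treated 24 h at 37 °C with compounds at up to 57 uM. SteadyGlo luminescence gave expression; GF-AFC fluorescence gave viability.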
HT1080 IDH1KD tx = kills HT-1080 cells with IDH1 knockdown. HT-1080 IDH1 knockdown viability, ATP luminescence, 48 h. hit rate 2% among 360,000. AID 686971. Potency, µM (highest dose often 46.1 µM), for the others: top-dose activity, negative = toxicity, usual class: cytotoxic;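 further: 0% = DMSO wells and -100% = cell-free medium wells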
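In this qHTS, HT-1080 cells depleted of IDH1 are exposed for 48 h at 37 °C to compound titrations. Toxicity is scored from CellTiter-Glo luminescence, with DMSO as full viability and medium alone as none.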
KB-3-1 tox = KB-3-1 parental cell cytotoxicity; KB-3-1 viability, CellTiter-Glo ATP luminescence, 72 h; Potency, µM (series often up to 46.1 µM), actives largely listed as cytotoxic; hit rate 1.4% among 400,000; further: on the % scale 0 is the no-effect control and ±100 the full control effect; nearly all actives have a fitted effect of over 60% in size
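Cells are dispensed, compounds pinned in, plates held at 37 °C for 72 h, then CellTiter-Glo is added and luminescence read after 10 minutes. Cell line: parental KB-3-1 in phenol-red-free DMEM, 10% FBS.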
HT1080NT lethal = kills 2HG-producing HT-1080-NT fibrosarcoma cells; Potency, µM (highest dose often 46.1 µM), inactives show at the top dose activity, negative = less viability, actives largely listed as cytotoxic; hit rate 1.6% among 360,000; AID 686970; HT-1080-NT fibrosarcoma viability, CellTiter-Glo ATP luminescence, 48 h;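 further: NT is the 2HG producing partner of a matched IDH1 knockdown line; 0% = DMSO-treated cells and -100% = media-only wells without cells; nearly all actives have a fitted effect of over 55% in size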
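Compounds were tested in concentration-response format on HT-1080-NT cells for 48 hours at 37 degrees C. Cell viability came from CellTiter-Glo luminescence; curves were classified by r2, response magnitude and activity.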
KB-V1 cytotox = kills drug-selected multidrug resistant KB-V1 cells | KB-V1 MDR cells viability, CellTiter-Glo, 72 h | hit rate 3.4% among 400,000 | Potency, µM (series often up to 46.1 µM), usual class: cytotoxic; further: on the % scale 0 is the no-effect control and ±100 the full control effect; nearly all actives have a fitted effect of over 60% in size
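Cytotoxicity via CellTiter-Glo luminescence after 72 h compound exposure at 37 degrees C. Cells: drug-selected KB-V1 line, DMEM phenol-red free plus 10% FBS. Compounds tested at multiple concentrations; normalized data fitted to concentration-effect curves.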
Active calls of the source: *; i = inactive; ? = inconclusive; · = no result shown; ! = not confirmed by another sample; [ ] = another dose, or the depositor's remark. Shown are actives, neighbours in structure and some others; about 6.2% of the full set was active somewhere. The call rests on the fitted dose curve; in most records, active means well fitted curve in the direction sought with a large enough effect; inconclusive means small, poorly fitted or top-dose-only effect, or another doubt; inactive means no such curve, though single readings can be large; an effect the other way counts as inactive or inconclusive. Potency means the concentration at half of the fitted maximal effect.

SMILES	S2 tox	ATXN2 expr inh	HT1080 IDH1KD tx	KB-3-1 tox	HT1080NT lethal	KB-V1 cytotox
Cc1ccc(C(=O)N/C(=C/c2ccc(-c3ccc([N+](=O)[O-])cc3)o2)C(=O)NCCCN(C)C)cc1	·	?	?	i	23µM*	i
CCCCNC(=O)C[C@@H]1C[C@@]2(C(=O)OCC)CCCC=C2N(Cc2ccccc2)C1=O	·	·	8%	i	8%	?
CCOc1ccc(CCNC(=O)c2cccc(Nc3nc4ccccc4nc3-n3nc(C)cc3C)c2)cc1OCC	i	-4%	·	i	·	i
COc1ccc(-c2csc(N(CCCN(C)C)C(=O)c3ccccc3F)n2)cc1	i	·	-13%	i	-17%	i
COc1cc(OC)cc(C(=O)NCc2ccc(-n3cccc3)cc2)c1	i	5%	?	?	-19%	?
CCOC(=O)C1=CCN(S(=O)(=O)c2ccccc2C(=O)OC)C1c1ccc(Cl)cc1 (stereo unspecified)	?	?	-13%	i	-10%	i
CCOc1ccc(NC(=O)CN2CCN(CC(=O)Nc3ccccc3OCC)CC2)cc1	·	·	·	i	·	i
Cc1ccc(C(=O)NCC(c2cccs2)S(=O)(=O)c2cccs2)cc1 (stereo unspecified)	20µM*	?	·	21µM*	·	?
Cc1cccc(OCCCc2c(C)n[nH]c2C)c1	i	-14%	-29%	?	1%	18µM*
CCC1(C2CCN(C(=O)c3ccc(C)cc3C)CC2)NC(=O)N(CCc2scnc2C)C1=O (stereo unspecified)	i	·	·	·	·	·
COc1ccc(C2Nc3ccccc3C(=O)N2O)cc1OC (stereo unspecified)	i	6%	10%	i	1%	15µM*
CCCCCCC(=O)N1CCC(c2nc3c(nnn3Cc3ccccc3Cl)c(=O)[nH]2)CC1	i	4%	11µM*	i	13µM*	i
CCN=C1S/C(=C\c2sccc2C)C(=O)N1CC	i	38%[11.3 µM]	5%	?	18%	13µM*
CCc1nn2c(=O)cc(COC(=O)CNC(=O)c3ccccc3)nc2s1	i	4%	·	i	·	i
Cc1ccc(-n2ncc3c(=O)n(CC(=O)N4CCN(c5ccccc5F)CC4)cnc32)cc1C	i	5%	-7%	i	-1%	i
COCCCNC(=O)Cc1c(C)c2c(cc(C)c3c(C(C)(C)C)coc32)oc1=O	i	-24%	2.9µM*	5.2µM*	4.1µM*	5.2µM*
O=C(CCC1CCN(C(=O)C2CC=CCC2)CC1)Nc1ccccc1 (stereo unspecified)	i	·	-2%	i	-1%	16µM*
CCOc1cccc(-c2cc(C(=O)Nc3ccon3)c3ccccc3n2)c1	i	-24%	-23%	i	-10%	16µM*
COc1ccccc1N1C(=O)N(C(C)=O)C2C1Nc1ccccc1N2C (stereo unspecified)	i	25µM*	-28%[9.24 µM]	i	16µM*	i
CCN(Cc1ccccc1)c1ccc(/C=C/c2nccc3ccccc23)cc1	·	·	·	i	·	i
COc1cccc(/C=N/NC(=O)CNC(=O)c2ccncc2)c1O	i	·	?	i	14%	i
O=C(NCCn1cc(SCc2ccccc2F)c2ccccc21)c1cccs1	?	?	·	?	·	i
Cc1ccc(S/C=C\C(=O)c2ccccc2)cc1	22µM*	?	13µM*	i	22µM*	?
O=C(Nc1ccc2nn(-c3ccccc3)nc2c1)c1ccc(-c2cccc(Cl)c2)o1	?	-3%	·	i	·	i
COc1ccc(-c2nnc(NC(=O)c3ccc4c(c3)OCCO4)o2)cc1	i	-25%	-29%	i	-22%	i
SMILES	S2 tox	ATXN2 expr inh	HT1080 IDH1KD tx	KB-3-1 tox	HT1080NT lethal	KB-V1 cytotox
Cc1ccccc1-n1c(SCC(=O)NCC2CCCO2)nnc1-c1ccncc1 (stereo unspecified)	i	6%	14%	i	3%	i
Cc1oc(-c2cccc(NC(=O)c3ccccn3)c2)nc1CNC(=O)c1cc(F)c(F)cc1F	i	·	·	·	·	·
COc1cc(SC)ccc1C(=O)Nc1ccc2c(c1)OCCO2	i	26%	?	i	1.8µM*	?
CCOC(=O)[C@H]1O[C@H]1C(=O)N[C@@H](CC(C)C)C(=O)NCCC(C)C	·	0%	·	·	·	·
Cc1ccc(OCc2nnc(SCc3ccc(C#N)cc3)n2-c2ccc(C)cc2)cc1	i	-24%	11µM*	i	?	i
CN(C)S(=O)(=O)c1ccc(C(=O)Nc2c(C(=O)Nc3ccc(F)cc3)oc3ccccc23)cc1	i	18%	·	i	·	i
CCCCc1c(C)c2ccc(OC)c(/C(C)=N\O)c2oc1=O	i	8%	7%	?	8%	5.8µM*
COc1ccc(-c2noc(CSc3nnc(CCc4ccccc4)n3-c3ccccc3)n2)cc1OC	?	-22%	?	i	?	23µM*
Cc1cccc(NC(=O)CSCC(=O)Nc2ccccc2N2CCCCC2)c1	i	-11%	-13%	?	-25%	16µM*
COc1ccc(-c2cc3nc(C)c(CCC(=O)N4CCN(c5ccc(F)cc5)CC4)c(C)n3n2)c(OC)c1	i	-8%	·	i	·	i
O=C(NC(c1ccc(Cl)cc1)c1cc(Cl)c2cccnc2c1O)c1cccnc1 (stereo unspecified)	i	?	3.3µM*	?	?	?
CCOc1ccc(N2CC(C(=O)Nc3ccc4c(c3)OCO4)CC2=O)cc1 (stereo unspecified)	i	-10%	-6%	i	-19%	i
NCCN1C(=O)c2ccccc2C1(O)c1ccc(Cl)cc1 (stereo unspecified)	i	·	·	·	·	·
Cc1ccc(-c2noc(C3CCCN(C(=O)c4c(F)cccc4F)C3)n2)cc1 (stereo unspecified)	i	4%	-29%	i	-3%	16µM*
CC1CCCN(C(=S)SCC(=O)c2cc(Br)cc(Br)c2O)C1 (stereo unspecified)	·	·	-27%	i	-16%	i
Cc1ccc(NC(=O)CNC(=O)Cn2c(C)cc3ccccc3c2=O)cc1F	i	11%	·	i	·	i
Cc1nnc(SC(=O)N2c3ccccc3Sc3ccccc32)s1	·	25µM*	7.1µM*	i	8.9µM*	?
CCOc1ccccc1NC(=O)CN(c1cc(C)cc(C)c1)S(=O)(=O)c1c(C)noc1C	i	-5%	-2%	i	15%	?
c1ccc(-c2cn3c(n2)-c2ccccc2C3)cc1	?	0%	?	?	?	10µM*
COc1cc(C2C3=C(COC3=O)Oc3cc4c(cc32)OCO4)cc(OC)c1OC(C)=O (stereo unspecified)	?	10%	?	0.23µM*	?	0.65µM*
